PLK1 PBD block = qHTS for Inhibitors of PLK1-PDB (polo-like kinase 1 - polo-box domain): Primary Screen; Serine/threonine-protein kinase PLK1 (Homo sapiens), P53350; Plk1 PBD binding of FITC phosphopeptide, fluorescence polarization; Potency, µM, for inactives: max response, negative = inhibition, hits mostly inhibitors; 360,000 tested, 2.8% active; AID 720504, 2013; also: potency is read from the fitted curve at half-maximal effect; series mostly up to about 57 µM; nearly all actives have a fitted effect of over 65% in size
Target sequence (P53350 whole entry, looked up, the tested form may be a part): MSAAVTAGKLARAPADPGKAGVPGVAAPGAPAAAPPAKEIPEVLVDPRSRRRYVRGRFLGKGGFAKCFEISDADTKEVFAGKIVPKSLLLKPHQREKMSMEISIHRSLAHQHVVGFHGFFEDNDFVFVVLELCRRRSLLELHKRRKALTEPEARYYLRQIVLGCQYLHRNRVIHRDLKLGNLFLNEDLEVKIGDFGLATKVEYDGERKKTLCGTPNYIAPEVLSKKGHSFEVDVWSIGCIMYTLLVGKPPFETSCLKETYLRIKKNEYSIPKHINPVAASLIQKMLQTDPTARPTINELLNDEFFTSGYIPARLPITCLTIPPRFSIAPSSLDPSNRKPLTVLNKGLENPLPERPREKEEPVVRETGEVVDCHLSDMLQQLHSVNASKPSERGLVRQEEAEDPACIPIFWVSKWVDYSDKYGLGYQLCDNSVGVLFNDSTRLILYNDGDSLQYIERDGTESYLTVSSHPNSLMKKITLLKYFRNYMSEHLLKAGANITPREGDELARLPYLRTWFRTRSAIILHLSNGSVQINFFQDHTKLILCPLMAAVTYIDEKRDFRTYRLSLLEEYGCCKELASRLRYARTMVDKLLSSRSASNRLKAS
GLS inh = qHTS for Inhibitors of Glutaminase (GLS); Potency, µM (highest dose often 45.5 µM), for inactives: at the highest dose activity change, negative = inhibition, most hits filed as inhibitors; Glutaminase kidney isoform, mitochondrial (Homo sapiens), O94925; GLS enzymatic activity, qHTS titration; 410,000 tested, 0.21% active; also: potency is read from the fitted curve at half-maximal effect
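hKGA; 45 mM KH2PO4 pH 8.2 + 0.02% Tween-20; cpd via pin tool; 1 mM Gln soln; GluOx/HRP/Amplex Red; RT 30 min; fluor. t0 & final.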
KAT2A inh = qHTS Assay for Inhibitors of GCN5L2; AID 504327, 2011; Histone acetyltransferase KAT2A (Homo sapiens), Q92830; GCN5L2 HAT assay, ThioGlo1 CoA-SH fluorescence; Potency, µM (doses to about 58.9 µM), for inactives: at the highest dose activity change, negative = inhibition, most hits filed as inhibitors; 390,000 tested, 0.21% active; also: potency is read from the fitted curve at half-maximal effect
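Compounds, pin-transferred from DMSO stocks, meet 20nM GCN5L2 for 15 min before the reaction begins with H3(1-25) peptide (75uM) and acetyl-CoA (70uM). Thiol-reactive ThioGlo1 reports CoA release over 20 min at room temperature.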
PI4K2A block = qHTS for small molecular inhibitors of PI4K2A; Phosphatidylinositol 4-kinase type 2-alpha (Homo sapiens), Q9BTU6; purified PI4K2A, ADP-Glo luminescence, 1 h; stronger effect = lower value; activity change, negative = inhibition, % at 76.9 µM; 420,000 tested, 0.13% active; AID 1346378, 2018; in the data active = activity change below about -50%; inconclusive = mostly about -30% to -49%;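 also: -100% = wells without enzyme as full effect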
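ADP-Glo luminescence measured ADP generated by PI4K2A enzyme (4 ug/mL before mixing) with 1.2 mM PI substrate (pre-mix) and 300 microM ATP (pre-mix). Tris pH7.5 buffer with MgCl2, Triton X-100; 1 h reaction at ambient temperature.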
VDR inh = Inhibitors of the vitamin D receptor (VDR): qHTS. AID 504847, 2011. VDR-SRC2-3 peptide fluorescence polarization, 2 h. 400,000 tested, 0.93% active. Potency, µM, without a hit: max response, negative = inhibition, actives largely listed as inhibitors; also: potency is read from the fitted curve at half-maximal effect
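The screen uses fluorescence polarization to detect compounds that interfere with recruitment of the SRC2-3 coactivator peptide to VDR; plates are read after 2 h at room temperature.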
Active calls of the source: *; ? = inconclusive; nt = no result given; ! = not confirmed by another sample; [ ] = remark or other dose. Only some compounds are listed: those with a hit (about 3.1% of all), similar ones and a draw of the others. Unless noted, calls follow the shape of the dose curve; as a rule, active = well fitted curve in the direction sought with a large enough effect; inconclusive = small, poorly fitted or top-dose-only effect, or another doubt; inactive = no such curve, though single readings can be large; an effect the other way counts as inactive or inconclusive. Unless noted, % is scaled to controls: 0 for no effect and ±100 for the full control effect.

SMILES	PLK1 PBD block	GLS inh	KAT2A inh	PI4K2A block	VDR inh
O=C(Nc1nc2ncccn2c1-c1ccc(F)cc1)c1ccc(F)cc1	nt	nt	nt	-1	nt
CCCC[C@@H]1Cc2[nH][nH]c(=O)c2[C@H](c2ccc(C(C)C)cc2)O1	9.5µM*	11%	nt	-4	nt
CCc1cc2cc(OC)c(OC)cc2c(Cc2ccccc2)n1	nt	nt	nt	-4	nt
O=C(NCc1ccccc1OC(F)(F)F)C1CCC(=O)N(Cc2ccccn2)C1 (stereo unspecified)	12µM*	?	-5%	1	?
CCOc1ccc(-c2cn3ccccc3n2)cc1	-13%	0%	-2%	-52*	-13%
NC(=O)c1c(NC(=O)c2noc3c2CCCC3)sc2c1CCCC2	nt	-11%	-26%	-7	50µM*
O=C(O)c1cccc(CSc2nnc(-c3ccc(Cl)cc3)o2)c1	-2%	-4%	-8%	1	0%
CCC(CC)NC(=O)/C=C/c1ccccc1Cl	30µM*	17%	1%	-5	50µM*
C/C(=N\NC(=O)c1cc(C(C)(C)C)[nH]n1)C12CC3CC(CC(C3)C1)C2	17µM*	?	7%	1	-29%
CC1(C)CC(=O)C(C=NCCO)=C(O)C1	27µM*	30%	1%	-3	-16%
CSc1n[nH]c2nc3c(c(=O)n12)C1(CCCCC1)Cc1ccccc1-3	24µM*	-20%	-12%	-1	-24%
CN=C1N[C@H](c2ccccc2)N(c2ccccc2)S1	nt	nt	?	nt	25µM*
Oc1cc(Nc2ccc(N3CCCCC3)cc2)cc2cccnc12	nt	nt	-6%	nt	nt
CCOC(=O)c1sc(NC(=O)OC)c(C(=O)OC)c1C	0%	-7%	2%	5	-10%
COc1ccc(C(=O)N/N=C/c2cc3ccccc3[nH]c2=S)cc1	15µM*	4%	-15%[0.501 µM]	-4	-2%
Cc1ccc(CCn2c3c(c4cc(Cl)ccc42)CN(C)CC3)cn1	nt	nt	nt	-5	nt
Cn1c(=O)n(Cc2ccccc2)c(=O)c2c1nc1n2CCS1	-4%	11µM*	-1%	1	-14%
Cc1cn([C@@H]2O[C@H](CO)[C@@H](O)[C@H]2F)c(=O)[nH]c1=O	nt	nt	nt	1	nt
O=c1[nH][nH]c2c1[C@H](c1ccccc1)O[C@H](C1CCCCC1)C2	12µM*	3%	nt	-7	nt
COc1ccc(N2C3=C(CC4=C2CC(C)(C)CC4=O)C(=O)CC(C)(C)C3)cc1	8.4µM*	?	34%	0	-89%
COC(=O)[C@]12C[C@H](CC(=O)N3CCN(C(=O)C4CC4)CC3)C(=O)N(CCc3ccc(OC)c(OC)c3)C1=C[C@H](C1CCCC1)O[C@@H]2C	nt	nt	nt	-5	nt
CCOC(=O)N/N=C/c1ccc(N2CCOCC2)s1	-12%	25%	-4%	0	0%
O=C(NC1CCCCN(Cc2cccc(F)c2)C1=O)c1cccc(C(F)(F)F)c1 (stereo unspecified)	nt	nt	nt	-4	nt
COc1cc(C(=O)Oc2c(OC)cc(C(=S)N3CCOCC3)cc2OC)cc(OC)c1OC	-1%	-3%	-3%	2	-1%
O=C(COc1ccc([N+](=O)[O-])cc1)NNC(=S)NC(=O)c1ccc(Br)cc1	13µM*	38%	?	2	?
SMILES	PLK1 PBD block	GLS inh	KAT2A inh	PI4K2A block	VDR inh
CN(C)CC(C)(C)CNS(=O)(=O)c1ccc(Cl)c(Cl)c1	19µM*!	-21%	-8%	-11	-23%
CNC(=O)COc1ccc(S(=O)(=O)N2CCCC2)cc1	5.3µM*	?	-7%	3	50µM*
CCN1CCCCC(NC(=O)c2cccc(C(F)(F)F)c2)C1=O (stereo unspecified)	nt	nt	nt	0	nt
COc1cccc(NC(=S)N(CCN(C)C)C(C)c2ccco2)c1 (stereo unspecified)	-5%	22%	6%	1	1%
N#CC(=C1Nc2ccccc2N1)S(=O)(=O)c1ccccc1	3.4µM*	?	-15%	-4	50µM*
COC(=O)CCC(=O)Nc1cc(S(=O)(=O)Nc2ccc(Cl)cc2)ccc1N1CCOCC1	15µM*	-3%	-7%	-7	-17%
CCOC(=O)c1ccccc1NC(=O)c1cnc(N2CCOCC2)c2ccccc12	nt	6%	-5%	-2	8%
O=C(c1cccc(Cl)c1)N1CCn2c1nc1ccccc12	9%	10%	0%	2	-13%
CN(C)C(=O)CCN1CCOCC1	24µM*	8%	-3%	-6	6%
N#CC1=C(S)N(c2ccccc2)C(c2ccco2)NC1=O (stereo unspecified)	8%	-2%	-14%	3	-7%
CCOC(=O)c1c(C)[nH]c(C(=O)CSc2nnc(C3CC3)n2N)c1C	24µM*	29%	-5%	2	?
O=C(CN1C(=O)C2(OCCCO2)c2ccccc21)NCc1ccccc1Cl	nt	nt	nt	7	nt
Fc1ccc(Nc2ncncc2-c2ccccc2C(F)(F)F)cc1	nt	nt	-10%	nt	?
CCOc1ccc(/C=C/C(=O)c2ccccc2)cc1OC	-3%	1%	-3%	2	79µM*
COc1ccc(-c2nc(CS(=O)CC(=O)NC3CCCC3)c(C)o2)cc1 (stereo unspecified)	27µM*	0%	0%	-4	?
O=S1(=O)c2c(cccc2N2CC[C@@H](O)C2)O[C@H]2CCN1C2	nt	nt	nt	4	nt
O=C(CCc1ccccc1-c1ccccc1CCNC(=O)COCc1ccccc1)NCc1ccccc1	nt	nt	nt	0	nt
N#Cc1cccc(NC(=S)Nc2ccccc2)c1	13µM*	16%	2%	1	-18%
Cc1ccc(NC(=O)COC(=O)C2CC2)cc1Cl	4%	-1%	2%	-2	-29%
COC(=O)CCN(Cc1ccco1)S(=O)(=O)c1ccc(F)cc1Br	nt	nt	nt	nt	-15%
N#Cc1cccc(Cn2ccc3ccc(-c4ccc5ccn(Cc6ccccc6)c5c4)cc32)c1	nt	nt	nt	-13	nt
O=C1C=C(c2ccccc2)C[C@@H](c2ccc(Cl)cc2)C1	?	5%	-2%	-1	-10%

Source: PubChem
